Only some compounds are listed: those with a hit (about 11% of all), similar ones and a draw of the others.
Pf growth 48h: Primary qHTS for delayed death inhibitors of the malarial parasite plastid, 48 hour incubation. 310,000 tested, 5.9% active. P. falciparum luciferase growth in erythrocytes, 48 h. Potency, µM (titrated, usually from 28.7 µM), inactives show at the top dose activity change, negative = inhibition, most hits filed as inhibitors; also: % is scaled to controls: 0 for no effect and ±100 for the full control effect
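Luciferase-expressing P. falciparum in infected erythrocytes (2% hematocrit, 0.1% parasitemia final) in RPMI 1640/0.5% Albumax were exposed to compound for 48 hours at 37 C, 5% CO2; growth read as luminescence.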
Vaccinia mCherry: qHTS for Stage-Specific Inhibitors of Vaccinia Orthopoxvirus: mCherry Reporter Primary qHTS; Vaccinia virus mCherry reporter infection, fluorescence; Potency, µM (doses to about 36.5 µM), without a hit: at the top dose activity change, negative = inhibition, actives largely listed as inhibitors; 310,000 tested, 0.63% active; calls by dose curve; tested in A549 cells; also: % is scaled to controls: 0 for no effect and ±100 for the full control effect; nearly all actives have a fitted effect of over 35% in size
Pf growth 96h: Primary qHTS for delayed death inhibitors of the malarial parasite plastid, 96 hour incubation | P. falciparum luciferase reporter growth, 96 h | Potency, µM (top dose mostly 28.7 µM), for the others: top-dose activity change, negative = inhibition, actives largely listed as inhibitors | 320,000 tested, 6.9% active; also: % is scaled to controls: 0 for no effect and ±100 for the full control effect
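Luminescence readout: decreased luciferase signal marks inhibited growth of reporter-expressing P. falciparum in infected red cells (2% hematocrit, 0.05% parasitemia final), exposed to compound two generations (96 h, 37 C, 5% CO2).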
NS1 function inh: qHTS Assay for Inhibitors of Influenza NS1 Protein Function; Potency, µM (top dose mostly 46.1 µM), without a hit: at the top dose activity, positive = more growth; 270,000 tested, 0.4% active; AID 2326, 2010; calls by dose curve; also: actives are rising curves; nearly all actives have a fitted effect of over 50% in size
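Read-out: OD600 growth recovery of NS1-expressing budding yeast. Cells grown overnight at 30C in -URA glucose medium, washed, resuspended and diluted 1:100 in 2% galactose assay medium, pH 6.0. Same strain lacking NS1 served as positive control.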
HCV inh: qHTS Assay for Inhibitors of Hepatitis C Virus (HCV) | Potency, µM (top dose mostly 41.8 µM), inactives show at the top dose activity change, negative = inhibition, most hits filed as inhibitors | 340,000 tested, 3.4% active | Huh7.5.1 HCVcc-Cre infection, luciferase reporter, 44 h | AID 651820, 2012; also: % is scaled to controls: 0 for no effect and ±100 for the full control effect
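Infectious HCV cell culture screen: compound-treated cells (1,000/well, pre-plated 4 h) are infected with HCVcc-Cre at roughly 0.5 moi and grown 44 h. Infection is quantified by luciferase signal after 15 min substrate incubation at room temperature.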
VACV Venus inh: qHTS for Stage-Specific Inhibitors of Vaccinia Orthopoxvirus: Venus Reporter Primary qHTS; Vaccinia virus Venus reporter expression, fluorescence; Potency, µM (series often up to 36.5 µM), for the others: at the highest dose activity change, negative = inhibition, most hits filed as inhibitors; 330,000 tested, 0.46% active; AID 720580, 2013; calls by dose curve; tested in A549 cells; also: % is scaled to controls: 0 for no effect and ±100 for the full control effect; nearly all actives have a fitted effect of over 30% in size
An asterisk follows results filed as active; i = inactive; ? = inconclusive; / = no result given; [ ] = remark or other dose. Unless noted, calls follow the shape of the dose curve; as a rule, active = well fitted inhibition curve with a large enough effect; inconclusive = small, poorly fitted or top-dose-only effect, or another doubt; inactive = no such curve, though single readings can be large or run the other way. Potency is read from the fitted curve at half-maximal effect.

SMILES	Pf growth 48h	Vaccinia mCherry	Pf growth 96h	NS1 function inh	HCV inh	VACV Venus inh
COC(=O)c1cccc(C23CC4(C2)[C@H](CN(Cc2ccc(C(F)(F)F)cc2)[C@@H]4c2ccccc2)C3c2ccc(Cl)nc2)c1 (some centres not stated)	?	-4%	?	4%	21%	-12%
COc1ccccc1-c1nnc2sc(COc3ccccc3)nn12	?	/	-15%	-30%	-25%	/
CCOC(=O)C(=NCC1CCCO1)NNc1cc(Cl)ccc1Cl (configuration not stated)	?	-13%	10µM*	-59%	?	2%
Cc1cccc(NC(=O)CSc2nnc(CNC(=O)c3ccc(S(=O)(=O)N(C)C)cc3)n2-c2ccc(F)cc2)c1	-14%	-27%	?	-15%	?	-19%
CCSc1nc2sc3c(c2c(=O)n1C1CCCCC1)CCN(C)C3	1.3µM*	-17%	-5%[5.75 µM]	6%	-25%	-6%
C#Cc1cccc(Nc2ncnc3cc(OCCOC)c(OCCOC)cc23)c1	13µM*	/	6µM*	/	/	/
Cc1ccc(S(=O)(=O)NCCC(=O)OCc2ccc([N+](=O)[O-])cc2)cc1C	15%	-12%	-5%	/	-6%	-11%
CCN(CC)S(=O)(=O)c1cccc(C(=O)/C=C2/N(C)c3ccccc3C2(C)C)c1	?	-14%	?	1%	10µM*	-20%
O=C(c1cnc(N2CCN(c3ncccn3)CC2)c2ccccc12)N1CCN(c2ncccn2)CC1	?	-8%	?	-54%	11µM*	-24%
O=C(CNC(=O)c1ccccc1)N/N=C/C=C/c1ccccc1	22%	/	121%	10%	14%	/
O=C(c1ccc(-n2c(SCc3cccc(F)c3)nc3ccccc3c2=O)cc1)N1CCOCC1	?	-9%	31%	12%	4%	3%
CCCCC(=O)N1CCN(c2nc3ccc(Br)cc3s2)CC1	48%	-13%	18%	-21%	11µM*	-13%
CCC(=C(c1ccc(OC)cc1)c1ccc(OC)cc1)c1cn(CC(O)CN(CCO)CCO)c2ccccc12 (configuration not stated)	9.3µM*	/	?	/	?	/
O=C(CSc1nnc(-c2ccccc2O)n1Cc1ccccc1)NNC(=O)c1ccccc1O	13%	-24%	42%	10%	10%	-17%
O=C(CSc1cccc[n+]1[O-])Nc1cc(S(=O)(=O)N2CCOCC2)ccc1N1CCOCC1	-2%	-4%	-6%	11%	0%	-2%
COc1cccc(NC(=O)CSc2nc3ccccc3c(=O)n2CCCC(=O)NCC2CCCO2)c1 (configuration not stated)	?	/	9.3µM*	-31%	-12%	/
CC(C)(C)C(=O)/C(=C/c1ccc(Cl)cc1)n1cncn1	15µM*	/	136%	-48%	?	/
COc1cc(C2NC(C(=O)O)CS2)ccc1OCc1ccccc1C#N (configuration not stated)	26%	/	?	-32%	19%	/
S=c1[nH]ncc2ccccc12	51%	i	/	?	11%	-2%
CC1Cc2ccccc2N1C(=O)c1cccnc1 (configuration not stated)	-3%	-11%	/	?	5%	-6%
COc1ccc(C2c3cc(OC)c(OC)cc3CCN2C(=O)c2ccccc2Br)cc1OC (configuration not stated)	12µM*	/	?	15%	?	/
O=C(Cn1nc(-c2ccccc2)ccc1=O)NCc1ccc2c(c1)OCO2	5%	-29%	1.3µM*	-7%	-10%	-20%
CC1CCN(C(=O)C2CCN(C(=O)c3ccc(C(C)(C)C)cc3)CC2)CC1	-14%	-26%	-18%	3%	24%	-13%
CC1(C)c2ssc(=S)c2-c2ccccc2N1C(=O)CSC1=NCCS1	?	/	11%	?	?	/
CCN(CC)c1ccc(NC(=O)c2cnccn2)cc1S(=O)(=O)Nc1ccc(OC)cc1	?	-19%	?	-21%	8.9µM*	?
COc1c2c(cc3c1OCO3)C13C=CC(OC)CC1N(C2)CC3O (configuration not stated)	/	-13%	/	/	/	-17%

Compound activity (PubChem)
